Compound activity: PubChem, National Center for Advancing Translational Sciences (NCATS)
Most compounds without a hit are left out; they make up all but 2% or so of the library.
Abeta yeast res: compounds reversing amyloid beta toxicity in yeast; yeast expressing A-beta42, growth rescue, OD600, 48 h; response scale: 0% DMSO, 100% iron-clioquinol control; hit rate 0.063% among 410,000; Potency, µM (titrated, usually from 46.1 µM), actives largely listed as activators; AID 1347071; further: nearly all actives have a fitted effect of over 55% in size
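Yeast growth medium received pinned compounds, then yeast cells expressing toxic A-beta were added; plates incubated at 30 C for 48 hr. Growth read as absorbance at 600 nm, normalized to DMSO and equimolar FeCl3 plus clioquinol controls.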
Rango release inh: inhibition of RanGTP-driven Rango-importin beta dissociation | hit rate 0.071% among 340,000 | Biochemical FRET Rango-importin beta, RanGTP-induced dissociation | Potency, µM (titrated, usually from 46.1 µM), inactives show top-dose activity change, negative = inhibition | O95149+P62826 | AID 540253; calls by dose curve; further: % of control where 0% means no effect; nearly all actives have a fitted effect of over 45% in size
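Recombinant Rango FRET biosensor (EYFP–snurportin 1 IBB–cerulean CFP10) at 0.1 uM premixed with 0.25 uM importin beta in PBS, 1 mM DTT, 0.02% Tween-20, 0.1% BSA. Compound added 5 min; RanGTP-RCC1 (0.6 uM Ran, 2 mM GTP, 0.2 uM RCC1) then triggers release, read at 45 min.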
Rango-impB inh: prevents formation of the Rango-importin beta complex | hit rate 0.031% among 340,000 | AID 540263 | Rango CFP/YFP FRET sensor + importin beta, 45 min | Q14974 | Potency, µM (titrated, usually from 92.2 µM), for inactives: at the top dose inhibition of complex formation; calls by dose curve;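 further: 0% = DMSO wells and 100% = buffer wells lacking importin beta; nearly all actives have a fitted effect of over 15% in size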
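FRET biosensor Rango (snurportin 1 IBB between N-terminal EYFP and C-terminal Cerulean), 50 nM in PBS/1 mM DTT/0.02% Tween-20/0.1% BSA, preincubated 5 min RT with compound; 0.125 microM importin beta added, 45 min RT, CFP/YFP FRET ratio read.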
aSyn rescue: alpha-synuclein toxicity inhibition in yeast; Yeast expressing alpha-synuclein, growth rescue, BacTiter-Glo, 24 h; Potency, µM (series often up to 46.1 µM), for inactives: at the top dose growth rescue (activation), usual class: activators; hit rate 0.14% among 370,000; AID 652106; further: % of control where 0% means no effect; nearly all actives have a fitted effect of over 65% in size
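Rescue of yeast growth: cells expressing toxic alpha-synuclein, induced in galactose at OD600 0.02, incubated with compound 24 h at 30 C. ATP luminescence quantified growth; inhibitors of toxicity appear as activators.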
TDP-43 yeast inh: TDP-43 toxicity inhibition in yeast; TDP-43 expressing yeast growth rescue, BacTiter-Glo, 24 h; Potency, µM (top dose mostly 46.1 µM), for the others: at the top dose growth rescue (activation), actives largely listed as activators; hit rate 1.8% among 410,000; AID 652104; further: % of control where 0% means no effect; nearly all actives have a fitted effect of over 50% in size
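Readout is BacTiter-Glo luminescence of cell growth, so inhibitors register as activators. TDP-43-expressing yeast at OD600=0.02 in galactose medium, after raffinose pregrowth to mid-log, were incubated with compound for 24 hr at 30 deg C.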
S-ASM inh: blocks human secretory acid sphingomyelinase; Potency, µM (highest dose often 57.5 µM), for the others: top-dose activity change, negative = inhibition, actives largely listed as inhibitors; P17405; AID 504937; placental ASM, HMU-PC fluorogenic substrate, 60 min; hit rate 0.006% among 340,000
Target sequence (P17405 47-631 limits assumed): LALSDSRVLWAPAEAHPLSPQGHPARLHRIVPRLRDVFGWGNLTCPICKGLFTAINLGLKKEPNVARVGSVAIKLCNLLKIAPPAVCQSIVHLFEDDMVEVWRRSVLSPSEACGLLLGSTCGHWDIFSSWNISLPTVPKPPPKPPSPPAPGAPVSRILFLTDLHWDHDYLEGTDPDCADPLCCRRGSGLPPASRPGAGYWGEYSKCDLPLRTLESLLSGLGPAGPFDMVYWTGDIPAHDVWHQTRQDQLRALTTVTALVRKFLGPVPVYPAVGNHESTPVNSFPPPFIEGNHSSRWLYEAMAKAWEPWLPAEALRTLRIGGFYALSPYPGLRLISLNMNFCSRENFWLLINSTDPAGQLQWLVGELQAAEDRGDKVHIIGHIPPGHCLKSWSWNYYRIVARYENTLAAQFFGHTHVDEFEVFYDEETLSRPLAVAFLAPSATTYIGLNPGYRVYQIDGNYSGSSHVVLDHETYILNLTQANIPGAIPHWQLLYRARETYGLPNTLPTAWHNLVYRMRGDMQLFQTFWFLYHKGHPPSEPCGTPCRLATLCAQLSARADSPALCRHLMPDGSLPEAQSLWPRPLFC
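Fluorogenic HMU-PC substrate (9 uM final) is turned over by placental ASM in 60 min at 37 C after a 10 min compound preincubation. Reaction ended by alkaline stop (pH 10), with fluorescence read at 386/447 nm.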
* = called active by the depositor; i = inactive; ? = inconclusive; / = no result given; [ ] = dose if it differs, or a comment. Unless noted, the call rests on the fitted dose curve; in most records, active means well fitted curve in the direction sought with a large enough effect; inconclusive means small, poorly fitted or top-dose-only effect, or another doubt; inactive means no such curve, though single readings can be large; an effect the other way counts as inactive or inconclusive. Potency means the concentration at half of the fitted maximal effect.

SMILES	Abeta yeast res	Rango release inh	Rango-impB inh	aSyn rescue	TDP-43 yeast inh	S-ASM inh
CC(Cc1cccs1)NC(=S)Nc1ccccc1 (stereo not given)	11µM*	5%	3%	1%	-11%[0.397 µM]	1%
O=C(Nc1nc(-c2ccccn2)cs1)c1cc2ccccc2o1	i	-6%	0%	?	?	-9%
CCCc1cc(C(=O)Nc2ccc(C(=O)c3ccccc3)cc2)n(C)n1	i	-4%	-4%	-8%	25µM*	-3%
Cc1cccc(Cn2cc(/C=C/[N+](=O)[O-])c3ccccc32)c1	i	-1%	?	-16%	14µM*	-28%
O=C(Nc1ccc2c(c1)OCO2)c1cc(C2CCCN(C(=O)CCCc3ccccc3)C2)on1 (stereo not given)	i	/	/	17%	?	/
Oc1ccc(Cc2ccccc2Cl)c(O)c1	i	1%	3%	4%	13µM*	0%
COc1cc(/C=C/c2ccc3ccccc3n2)cc(OC)c1OC	/	/	/	-24%	/	/
CCO/C=C1/C(=O)N(c2ccc(OC)cc2)C(=O)c2ccccc21	i	?	?	11%	-5%	464%
CC(C)(C)C1CCc2nc(NC(=O)COc3ccc(F)cc3)sc2C1 (stereo not given)	i	/	/	/	-6%	/
Cc1ccc(NC(=S)NCc2ccc3c(c2)OCO3)cc1	i	4%	-1%	-3%	22µM*	1%
COc1ccc(-n2cnnc2SCc2cnc(-c3ccccc3)s2)cc1	i	-13%	-2%	0%	20µM*	-2%
COc1ccc(-c2ccnc3c(Br)c(C)nn23)cc1	i	-19%	?	0%[1.84 µM]	11µM*	14%
CCCOc1ccc(NC(=O)CC2C(=O)OCC3CCCCN32)cc1 (stereo not given)	i	-15%	3%	3%	35µM*	0%
O=C(C[n+]1ccccc1Cl)c1ccc(I)cc1	/	/	/	14%	/	/
OC(c1cccc(Cl)c1)c1nc(-c2ccc3c(c2)OCO3)cs1 (stereo not given)	i	/	/	?	32µM*	/
CC(=O)/C=C1\C(=O)N(C)c2ccccc21	/	/	/	0%	/	/
O=C(Nc1ccccc1Br)c1cnn2c1NC(=C1CC1)C=C2C(F)F	/	/	/	2%	/	/
CCc1cc(=O)oc2c3c(cc(OCC(=O)NCc4ccco4)c12)OC(C)(C)CC3	i	5%	-2%	-2%	35µM*	20%
COc1ccc(-c2nc(CSCC(=O)NCCc3ccccc3)c(C)o2)cc1	i	/	/	/	?	/
Nc1ccc(/C=C/c2cc(Cl)nc3ccccc23)cc1	/	/	/	18%	/	/
Cc1ccc(-c2ccc(=O)n(Cc3cccc(Br)c3)n2)cc1	i	-5%	0%	22µM*	4%	-6%
CC(C)(C)c1ccc(O)c(N=Cc2cccc([N+](=O)[O-])c2)c1	/	/	/	-2%	/	/
COc1cccc(/C=C/c2nc3ccccc3nc2/C=C/c2cccc(OC)c2OC)c1OC	/	/	/	3%	/	/
COC(=O)c1ccc2nc(-c3ccccc3)c(Cc3ccc(C)cc3)n2c1	i	/	/	6%	13µM*	/
CCCS(=O)(=O)c1ncc(Cl)c(C(=O)N2CCN(c3ccc(OC)cc3)CC2)n1	i	/	/	/	14µM*	/
